Each structure is given as a SMILES string. Screen size: about 5,600 compounds; about 3,100 (55%) were called active. Another 3% or so got no clear call; they are omitted. The set was probably picked from earlier hits. The list is a sample of the results. Unmarked numbers belong to inactive results.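 The calls were made as follows: active = mean loss of cell viability signal at or above a set limit, and enough replicates individually reaching it; inconclusive = meets only the mean limit or only the replicate share; inactive = meets neither condition.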

This experiment is described as follows: NIH/3T3 fibroblast cytotoxicity, confirmation, cytotoxicity control, cell-based, cherry-pick, single point, set 2 (AID 651744).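 Also: 0% = median of neutral control wells and 100% = median of positive control wells.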 As to conditions: NIH/3T3 viability, CellTiter-Glo ATP luminescence, 90 h; at 24.9 µM; hits give high values. For orientation: Cellular ATP, detected with luciferase, serves as a proxy for viable cell number.
For orientation: inhibition means the relative decrease from the control value, in per cent. With `Cc1ccc(-c2ccc3c(c2)O[C@H](CN(C)C)[C@@H](C)CN([C@H](C)CO)S3(=O)=O)cc1`, the inhibition is 25.3% (active). The same measure for `O=C(c1ccc(F)cc1)N1CCCCN2[C@H](C1)[C@@H](c1ccc(C#CC3(O)CCCC3)cc1)[C@@H]2CO`: 18%; for `C[C@@H]1CN([C@H](C)CO)C(=O)c2cccc(NC(=O)c3cnccn3)c2O[C@@H]1CN(C)Cc1ccc(C(=O)Nc2ccccc2N)cc1`: 68.5% (active). As for `O=C(C1CCCC1)N1CCCCN2[C@@H](CO)[C@H](c3ccc(-c4cccc(F)c4)cc3)[C@@H]2C1`, the figure is 105% (active); as for `COc1ccc(S(=O)(=O)N2CCCCN3[C@H](C2)[C@H](c2ccc(C#CCC(C)C)cc2)[C@@H]3CO)cc1`, 64.2% (active). The same measure for `O=C(c1ccncc1)N1CCCCN2[C@H](CO)[C@H](c3ccc(-c4ccccc4)cc3)[C@H]2C1`: 5.4%; for `COc1ccc(S(=O)(=O)N(C)C[C@H]2Oc3c(NC(=O)Nc4cccc5ccccc45)cccc3C(=O)N([C@@H](C)CO)C[C@H]2C)cc1`: 26.1%; for `C[C@@H]1CN([C@H](C)CO)S(=O)(=O)c2ccc(-c3cccc(C#N)c3)cc2O[C@@H]1CN(C)C(=O)Nc1ccccc1F`: 77.8% (active). As for `C[C@@H]1CN([C@H](C)CO)C(=O)c2cc(NC(=O)Nc3ccc(F)cc3)ccc2O[C@@H](C)CCCCO[C@H]1CN(C)Cc1ccc(Cl)c(Cl)c1`, the inhibition was 81.1% (active). As for `C[C@@H]1CCCCO[C@H](CN(C)C(=O)Nc2ccc(C(F)(F)F)cc2)[C@H](C)CN([C@H](C)CO)C(=O)c2cc(NC(=O)Nc3ccc(C(F)(F)F)cc3)ccc2O1`, the figure is -27.4%; as for `Cc1cccc(-c2ccc([C@@H]3[C@@H](CO)N4CCCCN(S(=O)(=O)c5cccs5)C[C@H]34)cc2)c1`, 95.2% (active); as for `C[C@@H]1CN([C@@H](C)CO)S(=O)(=O)c2ccc(-c3cccc(F)c3)cc2O[C@@H]1CN(C)S(=O)(=O)c1ccccc1`, 57.2% (active).

On to `C[C@H]1CCCCO[C@H](CN(C)Cc2ccc(C(F)(F)F)cc2)[C@@H](C)CN([C@@H](C)CO)C(=O)c2cc(NC(=O)C3CCCCC3)ccc2O1`, for which the inhibition was 25.9% (active). As for `C[C@H]1CN([C@@H](C)CO)S(=O)(=O)c2ccc(C#Cc3cccc(F)c3)cc2O[C@@H]1CN(C)S(=O)(=O)c1cn(C)cn1`, the figure is 77.2% (active).

Turning to `C[C@H](CO)N1C[C@H](C)[C@H](CN(C)C(=O)Nc2cccc3ccccc23)Oc2ncc(C#Cc3ccccc3)cc2C1=O`, the inhibition was 105% (active). In the case of `C[C@H](CO)N1C[C@H](C)[C@H](CN(C)S(=O)(=O)c2cccc(F)c2)Oc2ncc(/C=C/c3ccccc3)cc2C1=O`, the inhibition was 76% (active). The same measure for `CCC(=O)N(C)C[C@@H]1Oc2cc(C#CCN(C)C)ccc2S(=O)(=O)N([C@H](C)CO)C[C@H]1C`: 5.45%; for `C[C@H](CO)N1C[C@H](C)[C@H](CN(C)Cc2ccc(-c3ccccc3)cc2)Oc2ccc(NC(=O)Nc3ccc(F)cc3)cc2CC1=O`: 103% (active); for `CCN(C[C@H]1[C@H](c2ccccc2)[C@H](CO)N1C(=O)C1CC1)C(=O)NC1CCCC1`: 4.07%.

Consider `CS(=O)(=O)N1[C@@H](C#N)[C@H](c2ccc(C#CC3CCCCC3)cc2)[C@@H]1CO`, for which the inhibition is 75.2% (active). The same measure for `Cc1ccc(S(=O)(=O)N(C)C[C@@H]2Oc3ncc(-c4cc5ccccc5o4)cc3C(=O)N([C@H](C)CO)C[C@@H]2C)cc1`: 14.8%; for `COc1cccc(S(=O)(=O)N2CCCCN3[C@H](CO)[C@H](c4ccc(-c5ccncc5)cc4)[C@H]3C2)c1`: 36.2% (active); for `C[C@H](CO)N1C[C@H](C)[C@@H](CN(C)S(=O)(=O)c2ccc(F)cc2)Oc2cc(C3=CCCC3)ccc2S1(=O)=O`: 45.4% (active). As for `C[C@@H]1CN([C@H](C)CO)C(=O)c2cc(-c3cncnc3)cnc2O[C@H]1CN(C)C(=O)Nc1ccc2c(c1)OCO2`, the figure is 2.69%. With `C[C@H]1CN([C@@H](C)CO)C(=O)Cc2cc(NC(=O)Cc3cn(C)c4ccccc34)ccc2O[C@@H]1CN(C)Cc1ccccc1`, the inhibition was 18.1%. On to `COc1ccc(S(=O)(=O)N2CCCCN3[C@H](CO)[C@@H](c4ccc(C#CC(C)C)cc4)[C@H]3C2)cc1`, for which the inhibition was 105% (active). The same measure for `CC(C)CC#Cc1ccc2c(c1)O[C@H](CN(C)Cc1ccccc1F)[C@@H](C)CN([C@@H](C)CO)S2(=O)=O`: 105% (active); for `CN1C(=O)c2cc(NC(=O)Nc3ccccc3F)ccc2OC[C@H]2O[C@H](CC(=O)NCc3ccc(-c4ccccc4)cc3)CC[C@H]21`: 23%. The same measure for `C[C@H]1CN([C@@H](C)CO)S(=O)(=O)c2ccc(C#CC3CCCC3)cc2O[C@H]1CN(C)C(=O)Cc1ccncc1`: 103% (active). As for `O=C(Nc1cccc(F)c1)N1CCCCN2[C@H](CO)[C@H](c3ccc(C#CC4CC4)cc3)[C@@H]2C1`, the figure is 22.3%. Regarding `Cc1ccc(S(=O)(=O)Nc2ccc3c(c2)C(=O)N([C@H](C)CO)C[C@H](C)[C@H](CN(C)C(=O)Nc2ccc(F)cc2)OCCCC[C@H](C)O3)cc1`, the inhibition was 1.65%. As for `C[C@H](CO)N1C[C@H](C)[C@H](CN(C)S(=O)(=O)c2ccc(F)cc2)OCCCC[C@H](C)Oc2ccc(NS(=O)(=O)c3ccc(Cl)cc3)cc2C1=O`, the figure is 18.4%; as for `C[C@@H]1CN([C@H](C)CO)S(=O)(=O)c2ccc(-c3cccc(F)c3)cc2O[C@H]1CN(C)S(=O)(=O)c1ccc(F)cc1`, 60.5% (active); as for `CCS(=O)(=O)N1CCCCN2[C@@H](CO)[C@@H](c3ccc(-c4ccccc4)cc3)[C@@H]2C1`, 49.5% (active). As for `C[C@@H]1CN([C@@H](C)CO)S(=O)(=O)c2ccc(C#CCN(C)C)cc2O[C@H]1CN(C)C(=O)C1CC1`, the inhibition is 15.6%. As for `O=S(=O)(c1ccccc1)N1CC[C@@H]2[C@H]1c1cc(C#Cc3cccc(F)c3)ccc1N[C@@H]2CO`, the figure is 72.4% (active). The same measure for `OC[C@H]1[C@H](c2ccc(-c3cccc(F)c3)cc2)[C@@H]2CN(Cc3cncnc3)CCCCN12`: 31.7% (active); for `CNC[C@@H]1Oc2cc(C#CCC3CCCC3)ccc2S(=O)(=O)N([C@H](C)CO)C[C@H]1C`: 105% (active); for `COc1ccc(CCN(C)C(=O)C2CCCN(Cc3ccc(OC)c(OC)c3)C2)cc1OC` (centres undefined): 2.44%. Consider `OC[C@@H]1[C@H](c2ccc(C#CC3CC3)cc2)[C@@H]2CN(CCC(F)(F)F)CCCCN12`, for which the inhibition was 102% (active). As for `C[C@H](CO)N1C[C@H](C)[C@@H](CN(C)S(=O)(=O)c2ccccc2)Oc2ncc(C#Cc3ccccc3F)cc2C1=O`, the figure is 69.9% (active); as for `O=S(=O)(Cc1ccccc1)N1CCCCN2[C@@H](CO)[C@H](c3ccc(-c4ccccc4)cc3)[C@@H]2C1`, 106% (active).

As for `Cc1ccc(-c2cnc3c(c2)C(=O)N([C@@H](C)CO)C[C@@H](C)[C@H](CN(C)Cc2ccccc2F)O3)cc1`, the inhibition was 92.5% (active).

For `C[C@H](CO)N1C[C@H](C)[C@H](CN(C)Cc2ccc(C(F)(F)F)cc2)Oc2ccc(NS(=O)(=O)c3ccc(Cl)cc3)cc2C1=O`, the inhibition was 101% (active). As for `O=C(C1CCC1)N1CCCCN2[C@H](CO)[C@H](c3ccc(-c4cccc(F)c4)cc3)[C@@H]2C1`, the figure is 1.34%. The same measure for `C[C@@H]1CCCCO[C@@H](CN(C)Cc2ccc(C(F)(F)F)cc2)[C@@H](C)CN([C@H](C)CO)C(=O)c2cc(NC(=O)Nc3ccccc3)ccc2O1`: -8.84%. On to `C[C@@H]1CCCCO[C@H](CN(C)S(=O)(=O)c2ccc(Cl)cc2)[C@H](C)CN([C@@H](C)CO)C(=O)c2cc(NS(=O)(=O)c3cccs3)ccc2O1`, for which the inhibition was -8.7%. `C[C@H]1CCCCO[C@@H](CN(C)C(=O)NC2CCCCC2)[C@@H](C)CN([C@@H](C)CO)C(=O)c2cc(NS(=O)(=O)c3ccc(Cl)cc3)ccc2O1`: the inhibition was 15.4%. As for `COc1cccc(C#Cc2ccc([C@@H]3[C@H](C#N)N[C@H]3CO)cc2)c1`, the figure is 61.1% (active); as for `C[C@@H]1CCCCO[C@@H](CN(C)CC2CC2)[C@H](C)CN([C@H](C)CO)C(=O)c2cc(NC(=O)C3CCCCC3)ccc2O1`, -28.9%; as for `COc1ccccc1C#Cc1ccc([C@@H]2[C@H](CO)N3CCCCN(C(=O)C4CCCC4)C[C@@H]23)cc1`, 103% (active). The same measure for `COc1ccc(S(=O)(=O)Nc2ccc3c(c2)C(=O)N([C@H](C)CO)C[C@@H](C)[C@@H](CN(C)CC2CCCCC2)OCCCC[C@@H](C)O3)cc1`: 107% (active); for `Cc1ccccc1-c1ccc([C@H]2[C@H]3CN(S(=O)(=O)c4ccc(F)cc4)CCCCN3[C@H]2CO)cc1`: 103% (active); for `N#Cc1ccc(-c2ccc3c(c2)[C@@H]2[C@@H](CCN2C(=O)Cc2ccncc2)[C@@H](CO)N3)cc1`: 14.4%. The same measure for `C[C@@H]1CN([C@H](C)CO)C(=O)c2cc(C#CC3CCCCC3)cnc2O[C@@H]1CN(C)C(=O)NC1CCCC1`: 75.6% (active); for `N#C[C@@H]1[C@@H](c2ccc(/C=C/c3ccccc3)cc2)[C@@H](CO)N1C(=O)C1CC1`: 48.2% (active). `COc1ccc(C#Cc2ccc([C@@H]3[C@@H](CO)N4CCCCN(C(=O)c5ccncc5)C[C@@H]34)cc2)cc1`: the inhibition is 97.5% (active). As for `C[C@H](CO)N1C[C@H](C)[C@H](CN(C)C(=O)C2CCCCC2)Oc2ncc(C#Cc3cccc(F)c3)cc2C1=O`, the figure is 92.3% (active); as for `C[C@@H]1CN([C@@H](C)CO)C(=O)c2cc(NC(=O)Cc3ccccc3)ccc2O[C@@H]1CN(C)Cc1ccc(Oc2ccccc2)cc1`, 104% (active). As for `C[C@H]1CN([C@@H](C)CO)S(=O)(=O)c2ccc(C#CC3CCCC3)cc2O[C@@H]1CN(C)C(=O)c1cccc(F)c1`, the figure is 105% (active).

Turning to `N#C[C@H]1[C@@H](c2ccc(C3=CCCCC3)cc2)[C@@H](CO)N1C(=O)NC1CCCCC1`, the inhibition was 60.1% (active). The same measure for `O=C(C[C@@H]1C[C@H]2c3cc(NC(=O)C4CCC4)ccc3O[C@H]2[C@@H](CO)O1)NCc1ccc2c(c1)OCO2`: -13.1%. The same measure for `C[C@@H]1CN([C@@H](C)CO)C(=O)c2cc(NC(=O)Nc3cccc4ccccc34)ccc2O[C@@H](C)CCCCO[C@H]1CN(C)Cc1ccccc1`: 104% (active); for `C[C@H]1CN([C@@H](C)CO)C(=O)c2cc(C#CC3CCCCC3)cnc2O[C@H]1CN(C)S(=O)(=O)c1ccccc1`: 62.7% (active).

The record behind these values is PubChem BioAssay AID651744 (Broad Institute, 2012).
